From PubChem BioAssay (NCATS)
Where “and” joins values, the source holds several entries; their conditions need not be identical. Equal entries are not always repeated. A number with no mark means an inactive call. Records with an inconclusive call do not appear. Calls of active or inactive are those of the source. Calls come from the whole dose curve; as a rule, active = well fitted curve in the direction sought with a large enough effect; inconclusive = small, poorly fitted or top-dose-only effect, or another doubt; inactive = no such curve, though single readings can be large or run the other way.

target: Hexokinase-4 (Homo sapiens) + Glucokinase regulatory protein (Homo sapiens) (UniProt P35557+Q14397); experiment: qHTS assay for inhibitors of recombinant human GCK-GKRP interaction: HTRF assay (AID 743207); conditions: recombinant GCK-GKRP HTRF binding, 60 min; series mostly up to 57.5 µM;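 note: 0% = DMSO with GCK present and -100% = DMSO wells lacking GCK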
Method in brief: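 After 60 min equilibration at room temperature with anti-FLAG XL665 and anti-GST antibodies, FRET ratio (665/615 nm, excitation 320 nm) was read. Proteins: GST-GCK and FLAG-GKRP, each 5 nM, plus 2 uM S6P, pH 7.1 buffer; GCK-free wells define minimum signal.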

Chain of Hexokinase-4 (Homo sapiens) + Glucokinase regulatory protein (Homo sapiens) (P35557 whole entry, looked up): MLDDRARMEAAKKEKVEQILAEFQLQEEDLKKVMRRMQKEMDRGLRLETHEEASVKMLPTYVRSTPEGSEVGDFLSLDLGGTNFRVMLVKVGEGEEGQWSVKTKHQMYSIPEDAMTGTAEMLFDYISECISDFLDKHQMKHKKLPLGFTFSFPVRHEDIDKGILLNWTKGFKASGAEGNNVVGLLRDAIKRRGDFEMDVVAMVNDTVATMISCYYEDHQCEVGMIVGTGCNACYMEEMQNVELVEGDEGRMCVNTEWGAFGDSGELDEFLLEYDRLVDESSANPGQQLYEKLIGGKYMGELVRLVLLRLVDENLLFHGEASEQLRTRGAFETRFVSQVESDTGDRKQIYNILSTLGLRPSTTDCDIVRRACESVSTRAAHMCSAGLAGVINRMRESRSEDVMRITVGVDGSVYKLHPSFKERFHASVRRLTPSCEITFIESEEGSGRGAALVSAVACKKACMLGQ
Chain of Hexokinase-4 (Homo sapiens) + Glucokinase regulatory protein (Homo sapiens) (Q14397 whole entry, looked up): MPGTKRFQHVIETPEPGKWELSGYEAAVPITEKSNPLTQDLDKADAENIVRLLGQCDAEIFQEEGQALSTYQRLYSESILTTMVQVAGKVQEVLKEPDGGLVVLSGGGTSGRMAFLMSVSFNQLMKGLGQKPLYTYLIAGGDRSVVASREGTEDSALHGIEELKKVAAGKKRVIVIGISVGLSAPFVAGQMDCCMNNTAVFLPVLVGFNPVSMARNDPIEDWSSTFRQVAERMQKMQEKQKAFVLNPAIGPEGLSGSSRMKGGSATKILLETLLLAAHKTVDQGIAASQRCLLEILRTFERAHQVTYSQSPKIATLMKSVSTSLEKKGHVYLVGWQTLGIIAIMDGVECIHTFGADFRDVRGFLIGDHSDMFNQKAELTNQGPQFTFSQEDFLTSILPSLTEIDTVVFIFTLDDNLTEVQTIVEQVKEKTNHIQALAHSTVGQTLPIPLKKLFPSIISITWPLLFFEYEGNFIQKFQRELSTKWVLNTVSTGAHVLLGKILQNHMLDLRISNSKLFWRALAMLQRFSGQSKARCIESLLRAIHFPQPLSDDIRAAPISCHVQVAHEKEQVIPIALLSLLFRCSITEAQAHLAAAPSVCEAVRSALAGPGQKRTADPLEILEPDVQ

Which outcome does the source give for `O=C(O)CCCc1ccc(N(CCCl)CCCl)cc1` here?
Its outcome is “inactive”.

For `CC(C)c1cccc(C(C)C)c1O`, which outcome is on record?
The outcome was “inactive”.

Which outcome does the source give for `CN1C(=O)CCS(=O)(=O)C1c1ccc(Cl)cc1` (stereo unspecified) here?
Its outcome is “inactive”.

With `CC(C)N(CCC(C(N)=O)(c1ccccc1)c1ccccn1)C(C)C` (stereo unspecified) as the compound, how does the outcome read?
The outcome was “inactive”.

For `O=c1[nH]oc2c1CCNC2`, which outcome is on record?
The outcome was “inactive”.

With `Cc1ncsc1CCCl` as the compound, how does the outcome read?
The outcome was “inactive”.

With `CC(C)(C)NCC(O)c1ccccc1Cl` (stereo unspecified) as the compound, how does the outcome read?
The outcome was “inactive”.

For `COc1ccc2c(c1OC)C(=O)O[C@H]2[C@@H]1c2cc3c(cc2CCN1C)OCO3`, which outcome is on record?
The outcome was “inactive”.

With `CCC1(c2ccc(N)cc2)CCC(=O)NC1=O` (stereo unspecified) as the compound, how does the outcome read?
Its outcome is “inactive”.

For `NCCc1ccc(O)cc1`, which outcome is on record?
Its outcome is “inactive”.

For `CCCCC/C=C\C/C=C\C/C=C\C/C=C\CCCC(=O)NCC(=O)O`, which outcome is on record?
Its outcome is “inactive”.

With `C=C(C)[C@H]1CN[C@H](C(=O)O)[C@H]1CC(=O)O` as the compound, how does the outcome read?
The outcome was “inactive”.

With `CC(NC(C)(C)C)C(=O)c1cccc(Cl)c1` (stereo unspecified) as the compound, how does the outcome read?
The outcome was “inactive”.

With `O=P1(N(CCCl)CCCl)NCCCO1` (stereo unspecified) as the compound, how does the outcome read?
The outcome was “inactive”.

For `O=C(CCCN1CCC2(CC1)C(=O)NCN2c1ccccc1)c1ccc(F)cc1`, which outcome is on record?
The outcome was “inactive”.

test system: not listed separately; experiment: qHTS Assay for Identifying Gametocytocidal Compounds (AID 743244);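 note: % is set by controls: 0 for no effect and ±100 for the full control effect; actives lower the fluorescent signal which means gametocytes are killed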; conditions: P. falciparum 3D7 stage III-V gametocytes, alamarBlue, 72 h; max response: active compounds read low
Method in brief: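 Stage III-V P. falciparum 3D7 gametocytes, 20,000 per well, were exposed to compounds for 72 h at 37C, 5% CO2. AlamarBlue was then added for 24 h and viability was read as fluorescence at Ex 525/Em 598 nm.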

With `CC(C)NC(C)C` as the compound, how does the max response read?
Its max response is 15.3%.

With `C[C@]12CCC(=O)C=C1CC[C@@H]1[C@@H]2CC[C@]2(C)C(=O)CC[C@@H]12` as the compound, how does the max response read?
The max response was 5.73%.

Which max response does the source give for `O=C(O)CCCc1ccc(N(CCCl)CCCl)cc1` here?
The max response was -1.81% and 3.48%.

Which max response does the source give for `Nc1ccccc1` here?
Its max response is -6%.

For `CC(C)c1cccc(C(C)C)c1O`, which max response is on record?
The max response was -8.91% and 15.4%.

For `CCCC(C)(COC(N)=O)COC(N)=O`, which max response is on record?
Its max response is -2.61%.

With `CN1C(=O)CCS(=O)(=O)C1c1ccc(Cl)cc1` (stereo unspecified) as the compound, how does the max response read?
Its max response is -2.23% and 6.27%.

Which max response does the source give for `CCC(C)(C)c1ccc(O)cc1` here?
The max response was 15.1%.

With `COc1cc(OC)c(OC)cc1C=O` as the compound, how does the max response read?
Its max response is 4.65%.

For `CC(C)N(CCC(C(N)=O)(c1ccccc1)c1ccccn1)C(C)C` (stereo unspecified), which max response is on record?
Its max response is 11.9% and -6.08% and 19.7%.

With `O=c1[nH]oc2c1CCNC2` as the compound, how does the max response read?
The max response was 1.24% and 27.1%.

With `COC(=O)C(c1ccccc1)C1CCCCN1` (stereo unspecified) as the compound, how does the max response read?
The max response was -2.03%.

Which max response does the source give for `Cc1ncsc1CCCl` here?
The max response was 5.08% and 26.9%.

Which max response does the source give for `C[C@]12CCC(=O)C=C1CC[C@@H]1[C@@H]2CC[C@@]2(C)[C@H]1CC[C@]2(C)O` here?
The max response was -12% and -18.1%.

For `CC(C)(C)NCC(O)c1ccccc1Cl` (stereo unspecified), which max response is on record?
Its max response is -5.65% and 5.12%.

With `COP(=S)(OC)Oc1ccc(SC)c(C)c1` as the compound, how does the max response read?
The max response was -2.21%.

Which max response does the source give for `Nc1ccccc1C(=O)O` here?
The max response was 3.13%.

Which max response does the source give for `Oc1ccc(Cl)cc1` here?
The max response was -8.53%.

With `COc1ccc2c(c1OC)C(=O)O[C@H]2[C@@H]1c2cc3c(cc2CCN1C)OCO3` as the compound, how does the max response read?
Its max response is 10.8% and 14.8%.

With `CCC1(c2ccc(N)cc2)CCC(=O)NC1=O` (stereo unspecified) as the compound, how does the max response read?
Its max response is 3.2% and 30.1%.

Which max response does the source give for `NCCc1ccc(O)cc1` here?
Its max response is -2.18% and 16.8%.

Which max response does the source give for `CCCCC/C=C\C/C=C\C/C=C\C/C=C\CCCC(=O)NCC(=O)O` here?
The max response was -2.03% and 7.82%.

For `C=C(C)[C@H]1CN[C@H](C(=O)O)[C@H]1CC(=O)O`, which max response is on record?
Its max response is 5.55% and 38.6%.

Which max response does the source give for `CC(NC(C)(C)C)C(=O)c1cccc(Cl)c1` (stereo unspecified) here?
The max response was -0.241% and 10.5%.

With `O=P1(N(CCCl)CCCl)NCCCO1` (stereo unspecified) as the compound, how does the max response read?
Its max response is -0.339% and 12.3%.

Which max response does the source give for `O=C(CCCN1CCC2(CC1)C(=O)NCN2c1ccccc1)c1ccc(F)cc1` here?
The max response was -9.38% and 8.83%.
